In PubChem BioAssay (Tox21):
Records with an inconclusive call do not appear. Unmarked numbers belong to inactive results. Calls follow the shape of the dose curve; as a rule, active = well fitted activation curve with a large enough effect in the repeat runs; inconclusive = weak or mixed curves; inactive = flat fitted curve, though single readings scatter.

Test: A CellTox Green Cytotoxicity Assay to monitor cytotoxicity in HepG2 cells - 24 hour (AID 1224878); also: nearly all actives have a fitted effect of over 45% in size
Settings: CellTox Green fluorescence; series mostly up to 76.8 µM; cytotoxicity: at the top concentration
Source text: National Center for Advancing Translational Sciences [NCATS]
NIH Chemical Genomics Center [NCGC]
U.S. Environmental Protection Agency [EPA]
National Institutes of Environmental Health Sciences [NIEHS]
National Toxicology Program [NTP]
Cell-based models are critical for drug discovery. Determining the natural cytotoxic effects resulting from test compounds is an essential research activity. A CellTox Green Cytotoxicity Assay to monitor cytotoxicity in real time of continues cell culture during 40 hours of the compound treatment was used to screen Tox21 10K library compounds in HepG2 cells. CellTox Green Cytotoxicity Assay is a nonlytic, homogeneous, biofluorescent method to measure cytotoxicity in cell culture after experimental manipulation. The assay system uses a proprietary asymmetric cyanine dye that is excluded from viable cells but preferentially stains the dead cell's DNA. […] Viable cells produce no appreciable increases in fluorescence. Therefore, the fluorescence signal produced by the binding interaction with dead cell DNA is proportional to cytotoxicity.
The mixture of HepG2 cell suspension and reagents were dispensed at 600cells/6 ul/well in 1536-well tissue culture treated black solid bottom plates using a Multidrop dispenser. After the assay plates were incubated at a 37 C/5% CO2 incubator for 5 hours, 23 nL of compounds dissolved in DMSO, positive and negative controls was transferred to the assay plate by a pintool work station. The plates were incubated at 37 C for 40 hours. The fluorescence intensity were measured at 0h, 8h, 16h, 24h, 32h and 40h time points using ViewLux plate reader during compound treatment.
% is scaled to controls: 0 for no effect and ±100 for the full control effect.

| SMILES | cytotoxicity |
| --- | --- |
| CCCCC(CC)COCCO (stereo not given) | -3.81% |
| CC(CN)CC(C)(C)CCN (stereo not given) | -0.107% [at 200 µM] |
| CN(C)C(=O)CNC(=O)Cc1ccccc1 | -17.8% [at 35.3 µM] |
| CCOC(=O)c1ccc(OC(=O)CCCCCN=C(N)N)cc1 | -5.6% [at 35.3 µM] |
| O=C1O[C@@H]2[C@@H](O)[C@H](O)O[C@@H]2[C@H]1O | -11.7% |
| CC(CO)c1ccccc1 (stereo not given) | -8.54% |
| O=C1CC(c2ccc(Cl)cc2)CC(=O)N1 | -12.6% [at 35.3 µM] |
| C=C(C)C(=O)OCC(C)(C)COC(=O)C(=C)C | 19% |
| CNS(=O)(=O)CCc1ccc2[nH]cc(C3CCN(C)CC3)c2c1 | -16.3% [at 35.3 µM] |
| Nc1cccc(O)c1 | -0.524% |
| CCCCCCN | 0.013% |
| Cc1c(I)c(=O)n(-c2ccccc2)n1C | -8.96% [at 35.3 µM] |
| CCOC(=O)c1ncn2c1CN(C)C(=O)c1cc(F)ccc1-2 | -12.8% [at 35.3 µM] |
| Cc1ccccc1N=O | -6.84% |
| CC(C)NCC(O)COc1ccc(COCCOC(C)C)cc1 (stereo not given) | -5.54% [at 35.3 µM] |
| O=C(OCC(O)CO)c1ccccc1Nc1ccnc2c(C(F)(F)F)cccc12 (stereo not given) | -10.9% [at 35.3 µM] |
| CC(N)C(=O)OC(C)(C)Cc1ccc(Cl)cc1 (stereo not given) | 0.493% [at 35.3 µM] |
| CC(=O)/C=C/C1C(C)=CCC(C)C1(C)C (stereo not given) | -6.13% |
| O=C1c2ccccc2C(=O)N1CCl | 0.874% |
| C=C(C)C(=O)OCc1ccccc1 | 0.956% |

| SMILES | cytotoxicity |
| --- | --- |
| CCCCCCCCOS(=O)(=O)O | -15.7% |
| O=C(CS(=O)Cc1ccco1)NC/C=C\COc1cc(CN2CCCCC2)ccn1 (stereo not given) | 0.439% [at 35.3 µM] |
| O=C(CCN1CCN(CCO)CC1)N1c2ccccc2Sc2ccc(C(F)(F)F)cc21 | 1.3% [at 35.3 µM] |
| CC(C)C[C@H](NC(=O)CNC(=O)[C@H](Cc1ccc(O)cc1)NC(=O)[C@H](CO)NC(=O)[C@H](Cc1c[nH]c2ccccc12)NC(=O)[C@H](Cc1cnc[nH]1)NC(=O)[C@@H]1CCC(=O)N1)C(=O)N[C@@H](CCCN=C(N)N)C(=O)N1CCC[C@H]1C(=O)NCC(N)=O (stereo in doubt) | -11.1% [at 35.3 µM] |
| CNC(=O)[C@H]1O[C@@H](n2cnc3c(NCc4cc(Cl)ccc4OCc4cc(C)no4)ncnc32)[C@H](O)[C@@H]1N | -5.98% |
| N[C@@H](COP(=O)(O)O)C(=O)O | 0.599% [at 15.8 µM] |
| CCCOC(=O)C(C)O (stereo not given) | 4.25% |
| O=C(OCc1ccccc1)C(=O)OCc1ccccc1 | -13.9% |
| O=P(O)(O)OP(=O)(O)O | 9.63% |
| COc1ccc2c(c1)C(=O)N(CCc1ccc(S(=O)(=O)NC(=O)NC3CCCCC3)cc1)C(=O)C2(C)C | -14.3% [at 35.3 µM] |
| CC(=O)OC(C)OC(=O)C(C)c1ccc(-c2ccccc2)c(F)c1 (stereo not given) | 12.2% [at 35.3 µM] |
| CC(C)OC(=O)CCCCC(=O)OC(C)C | 1.79% |
| CC(=O)N[C@@H](CCC(=O)O)C(=O)O | -14.3% [at 35.3 µM] |
| C[C@H](N)[C@H](O)c1cccc(O)c1 | -12.3% [at 35.3 µM] |
| OCCN(CCO)c1cccc(Cl)c1 | 2.46% |
| COC(=O)C1CC(=O)C(C(=O)OC)CC1=O (stereo not given) | -7.82% [at 6.97 µM] |
| CCOC(=O)CC(=O)c1ccccc1 | 18.8% |
| CC1(C)S[C@@H]2[C@H](N=CN3CCCCCC3)C(=O)N2[C@H]1C(=O)O | -18.9% [at 35.3 µM] |
| CCNC(=O)C1CC(C)CCC1C(C)C (stereo not given) | -11.1% |
| O=C(O)Cc1cn(-c2ccccc2)nc1-c1ccc(Cl)cc1 | -3.8% [at 35.3 µM] |
